# Reference: the supplement of paper PMC6897291
# What was measured:
# U-2932 [1] = assay: growth inhibition by drug alone (1 - RLU/untreated control) (fraction); higher = stronger inhibition; details: 177Lu-lilotomab satetraxetan 0 ug/ml
# Procedure, shortened: (§1)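 Growth inhibition was calculated from RealTime-Glo RLU against untreated no-drug wells. Values equal 1 − RLU/mean of 48 untreated no-drug wells per plate, read daily from day 3 after 1 h at 37°C. RIVA and U-2932 cells, with or without 18 h pretreatment by a radiolabelled anti-CD37 antibody conjugate (~600 MBq/mg; 0.5 µg/ml RIVA, 1 µg/ml U-2932), were washed and plated at 3,000 cells/well on compound-printed plates at 10/100 nM (RIVA) or 10/1,000 nM (U-2932).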
# RIVA [2] = assay: as above; details: 177Lu-lilotomab satetraxetan 0 ug/ml
# Procedure, shortened: as §1
# U-2932 [3] = assay: growth inhibition by drug plus 177Lu-lilotomab satetraxetan (1 - RLU/untreated control) (fraction); higher = stronger inhibition; details: 177Lu-lilotomab satetraxetan 1 ug/ml
# Procedure, shortened: as §1
# RIVA [4] = assay: as above; details: 177Lu-lilotomab satetraxetan 0.5 ug/ml
# Procedure, shortened: as §1
SMILES,"growth inhibition by drug alone (U-2932 [1]; 10 nM, time (day): 3)","growth inhibition by drug alone (U-2932 [1]; 10 nM, time (day): 4)","growth inhibition by drug alone (U-2932 [1]; 10 nM, time (day): 5)","growth inhibition by drug alone (U-2932 [1]; 10 nM, time (day): 6)","growth inhibition by drug alone (U-2932 [1]; 1000 nM, time (day): 3)","growth inhibition by drug alone (U-2932 [1]; 1000 nM, time (day): 4)","growth inhibition by drug alone (U-2932 [1]; 1000 nM, time (day): 5)","growth inhibition by drug alone (U-2932 [1]; 1000 nM, time (day): 6)","growth inhibition by drug alone (RIVA [2]; 10 nM, time (day): 3)","growth inhibition by drug alone (RIVA [2]; 10 nM, time (day): 4)","growth inhibition by drug alone (RIVA [2]; 10 nM, time (day): 5)","growth inhibition by drug alone (RIVA [2]; 10 nM, time (day): 6)","growth inhibition by drug alone (RIVA [2]; 100 nM, time (day): 3)","growth inhibition by drug alone (RIVA [2]; 100 nM, time (day): 4)","growth inhibition by drug alone (RIVA [2]; 100 nM, time (day): 5)","growth inhibition by drug alone (RIVA [2]; 100 nM, time (day): 6)","growth inhibition by drug plus 177Lu-lilotomab satetraxetan (U-2932 [3]; 10 nM, time (day): 3)","growth inhibition by drug plus 177Lu-lilotomab satetraxetan (U-2932 [3]; 10 nM, time (day): 4)","growth inhibition by drug plus 177Lu-lilotomab satetraxetan (U-2932 [3]; 10 nM, time (day): 5)","growth inhibition by drug plus 177Lu-lilotomab satetraxetan (U-2932 [3]; 10 nM, time (day): 6)","growth inhibition by drug plus 177Lu-lilotomab satetraxetan (U-2932 [3]; 1000 nM, time (day): 3)","growth inhibition by drug plus 177Lu-lilotomab satetraxetan (U-2932 [3]; 1000 nM, time (day): 4)","growth inhibition by drug plus 177Lu-lilotomab satetraxetan (U-2932 [3]; 1000 nM, time (day): 5)","growth inhibition by drug plus 177Lu-lilotomab satetraxetan (U-2932 [3]; 1000 nM, time (day): 6)","growth inhibition by drug plus 177Lu-lilotomab satetraxetan (RIVA [4]; 10 nM, time (day): 3)","growth inhibition by drug plus 177Lu-lilotomab satetraxetan (RIVA [4]; 10 nM, time (day): 4)","growth inhibition by drug plus 177Lu-lilotomab satetraxetan (RIVA [4]; 10 nM, time (day): 5)","growth inhibition by drug plus 177Lu-lilotomab satetraxetan (RIVA [4]; 10 nM, time (day): 6)","growth inhibition by drug plus 177Lu-lilotomab satetraxetan (RIVA [4]; 100 nM, time (day): 3)","growth inhibition by drug plus 177Lu-lilotomab satetraxetan (RIVA [4]; 100 nM, time (day): 4)","growth inhibition by drug plus 177Lu-lilotomab satetraxetan (RIVA [4]; 100 nM, time (day): 5)","growth inhibition by drug plus 177Lu-lilotomab satetraxetan (RIVA [4]; 100 nM, time (day): 6)"
Nc1ccccc1NC(=O)c1ccc(CNc2nccc(-c3cccnc3)n2)cc1 [Mocetinostat (MGCD0103)],0.00982,0.0102,0.0298,0.152,0.868,0.878,0.889,0.91,-0.0534,-0.0971,-0.0989,-0.142,0.358,0.254,0.208,0.152,-0.0242,-0.00346,0.0145,0.11,0.876,0.893,0.907,0.934,0.466,0.553,0.579,0.576,0.681,0.692,0.705,0.7
Cc1cc(O)c2c(c1)C(=O)c1cccc(O)c1C2=O [Chrysophanic acid (Chrysophanol)],-0.0586,-0.0671,-0.0488,0.0657,-0.0803,-0.0522,-0.0654,0.0406,-0.266,-0.269,-0.305,-0.322,-0.0635,-0.135,-0.0963,-0.115,-0.0546,-0.0035,0.0467,0.1,-0.0941,-0.0464,-0.00693,0.13,0.425,0.48,0.511,0.511,0.489,0.543,0.559,0.574
COc1cc2ncnc(Nc3ccc(F)c(Cl)c3)c2cc1OCCCN1CCOCC1 [Gefitinib (Iressa)],0.0523,-0.0185,-0.0608,-0.248,-0.147,-0.0975,-0.157,-0.226,-0.00639,-0.111,-0.168,-0.438,-0.234,-0.33,-0.334,-0.479,-0.0292,-0.0156,-0.0275,0.0384,-0.218,-0.0647,-0.0381,0.0874,0.402,0.522,0.546,0.553,0.408,0.485,0.503,0.494
Oc1nc(-c2ccc(C(F)(F)F)cc2)nc2c1CSCC2,0.0264,0.0499,-0.0107,-0.0367,0.0107,0.081,0.0386,-0.0985,-0.012,-0.067,-0.12,-0.313,-0.101,-0.117,-0.135,-0.199,-0.00592,0.0339,0.0301,0.0994,-0.0747,0.0641,0.0547,0.062,0.347,0.483,0.51,0.519,0.424,0.518,0.521,0.496
